Data: PubChem BioAssay (Tox21)
Records with an inconclusive call do not appear. Entries that show only a call come without a potency. Some compounds were tested as several samples or in several runs, with calls that do not always agree. Calls of active or inactive are those of the source. The call rests on the fitted dose curve.
Potency means the concentration at half of the fitted maximal effect.

Assay: p53 small molecule agonists, cell-based qHTS assay with human liver microsomes: qHTS cell viability counter screen (AID 1963579); further: nearly all actives have a fitted effect of over 45% in size
Settings: p53RE-bla HCT-116 viability, ATP luminescence, 16 h, HLM; series mostly up to 66 µM
From the text: National Center for Advancing Translational Sciences [NCATS]
Division of Preclinical Innovation [DPI]
U.S. Environmental Protection Agency [EPA]
National Institutes of Environmental Health Sciences [NIEHS]
National Toxicology Program [NTP]
U.S. Food and Drug Administration [FDA]
p53, a tumor suppressor protein, is activated following cellular insult, including DNA damage and other cellular stresses. The activation of p53 regulates cell fate by inducing DNA repair, cell cycle arrest, apoptosis, or cellular senescence. The activation of p53, therefore, is a good indicator of DNA damage and other cellular stresses. […] The activation of the reporter gene under culture conditions can be detected by fluorescence intensity. This cell line was used to screen the Tox21 10K compound library in the condition of presence of human liver microsomes and to identify agonists that activate the p53 signaling pathway after in vitro metabolic activation (Ooka et al., Archive of Toxicology 96:1975-1987, 2022).
Tox21 Assay Protocol Summary:
The p53RE-bla cells were dispensed at 4,000cells/3ul/well in 1536-well black-clear bottom plates. After the assay plates were incubated at 37 C, 5% CO2 incubator for 5 hours, 23 nL of compounds dissolved in DMSO, positive controls or DMSO only was transferred to the assay plate. Following compound addition, 3 uL of human liver microsomes (XenoTech, Kansas City, KS) at final concentration of 0.5 mg/mL and 1uL of B-Nicotinamide adenine dinucleotide 2'-phosphate (NADPH) at final concentration of 0.5 mg/mL were transferred to the assay plate. The plates were incubated at 37 C for 16 hours. 1 uL of LiveBLAzer detection mixture was added to each well and the plates were incubated at room temperature in the dark for 2 h. Fluorescence intensity at 460 and 530 nm emission and 405 nm excitation were measured by an Envision plate reader. For cell viability readout that measures cytotoxicity, 4 ul/well of CellTiter-Glo reagent was added into the assay plates using a Flying Reagent Dispenser. After 30 min incubation at room temperature, the luminescence intensity in the plates was measured using a ViewLux plate reader.
For `CC1(C)CO[C@@H](CC(=O)O)CN1`, the Potency was “inactive”.
In the case of `O=C1OC2(c3ccccc31)c1cc(Br)c(O)c(Br)c1Oc1c2cc(Br)c(O)c1Br`, the Potency is reported as “inactive”.
For `CC(=O)/C=C/C1C(C)=CCCC1(C)C` (stereo not given), the Potency was “inactive”.
With `C[n+]1ccn(Cc2ccccc2)c1` the Potency was “inactive”.
For `CC/C=C\CCO`, the Potency was “inactive”.
For `O=C(c1ccc(OCCN2CCCCC2)cc1)c1c(-c2ccc(O)cc2)sc2cc(O)ccc12`, the Potency was 45.8 µM (active) and inactive.
With `C=CC(O)CCCCC` (stereo not given) the Potency was “inactive”.
In the case of `CCCCCCCCCCCCOCC1CO1` (stereo not given), the Potency is reported as “inactive”.
For `O=C(c1ccccc1)c1ccccc1O`, the Potency was “inactive”.
In the case of `CC(=O)O[C@@H]1CC2C3CCc4cc(OC(=O)c5ccccc5)ccc4C3CCC2(C)[C@H]1OC(C)=O` (stereo not given in full), the Potency is reported as “inactive”.
With `CC1CC(=O)CC(C)(C)C1` (stereo not given) the Potency was “inactive”.
With `CC(S)C(=O)NCC(=O)O` (stereo not given) the Potency was “inactive”.
For `CCCOCCO`, the Potency was “inactive”.
For `COC(=O)c1cc(S(N)(=O)=O)ccc1OC`, the Potency was “inactive”.
With `CC(C)=C1CC[C@@H](C)CC1=O` the Potency was “inactive”.
In the case of `C=CCCCCCCCC`, the Potency is reported as “inactive”.
For `CCCCC(CC)COCCO` (stereo not given), the Potency was “inactive”.
For `N#Cc1ccc(C2CCCc3cncn32)cc1` (stereo not given), the Potency was “inactive”.
With `CCCCCCCCCCC` the Potency was “inactive”.
In the case of `O=[N+]([O-])c1ccccc1Nc1ccccc1`, the Potency is reported as “inactive”.
In the case of `CC(=O)c1ccc2c(c1)CCCC2`, the Potency is reported as “inactive”.
With `COc1ccc(N=[N+]([O-])c2ccc(OC)cc2)cc1` the Potency was “inactive”.
For `O=C1c2ccccc2C(=O)C1c1ccc2cc(S(=O)(=O)O)cc(S(=O)(=O)O)c2n1`, the Potency was “inactive”.
For `Cc1ccc(C)cc1`, the Potency was “inactive”.
In the case of `COc1c(Cl)ccc(Cl)c1C(=O)O`, the Potency is reported as “inactive”.
With `COc1cccc(OC)c1O` the Potency was “inactive”.
In the case of `O=C[C@H](O)[C@@H](O)[C@H](O)[C@H](O)CO`, the Potency is reported as “inactive”.
In the case of `O=C(O)/C=C/c1cnc[nH]1`, the Potency is reported as “inactive”.
With `OC1(c2ccc(Cl)cc2)CCNCC1` the Potency was “inactive”.
In the case of `CCCCCCCCC1CCC(=O)O1` (stereo not given), the Potency is reported as “inactive”.
With `Cc1ccc(C(C)(C)C)cc1` the Potency was “inactive”.
For `Oc1ccc(/C=C/c2cc(O)cc(O)c2)cc1`, the Potency was “inactive”.
In the case of `CC(C)C(=O)Nc1cccc(C2CN3CCSC3=N2)c1` (stereo not given), the Potency is reported as “inactive”.
For `CCC(C)(O)CCC=C(C)C` (stereo not given), the Potency was “inactive”.
In the case of `O=C1Nc2ccccc2C1=O`, the Potency is reported as “inactive”.
For `O=C(Oc1ccccc1)c1ccc(O)cc1`, the Potency was “inactive”.
In the case of `CC(C)=CCCC(C)O` (stereo not given), the Potency is reported as “inactive”.
In the case of `CCC(C)CO` (stereo not given), the Potency is reported as “inactive”.
In the case of `CC(=O)OCCc1ccccc1`, the Potency is reported as “inactive”.
In the case of `CN=C(NC#N)NCCSCc1nc[nH]c1C`, the Potency is reported as “inactive”.
